The values below come from PubChem BioAssay (Tox21).

Assay [1] can be described thus: Caspase-3/7 induction in HepG2 cells by small molecules, qHTS assay (AID 1346978). Note: nearly all actives have a fitted effect of over 15% in size. Note: potency is the fitted concentration of half-maximal effect. Put shortly: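 Caspase-3/7 induction was measured by Caspase-Glo 3/7 luminescence (30 min, room temperature) after a 17 hr compound exposure of wild-type HepG2 cells seeded at 2,000 per well and pre-incubated 5 hr.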
In general terms: In qHTS, concentration-response curves come from the screen itself.

Assay [2] is described as follows: Caspase-3/7 induction in CHO-K1 cells by small molecules, qHTS cell viability counter screen (AID 1346979). Note: nearly all actives have a fitted effect of over 35% in size. Note: potency is the fitted concentration of half-maximal effect. In short, it runs like this: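 Wild-type CHO-K1 cells were seeded at 1,500 per well, rested 5hr at 37 C, then exposed to compounds in DMSO. After 16hr, CellTiter-Fluor reagent was added and fluorescence read 1hr later as the viability measure.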
Assay [3] can be described thus: Caspase-3/7 induction in CHO-K1 cells by small molecules, qHTS assay (AID 1346980). Note: nearly all actives have a fitted effect of over 15% in size. Put shortly: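 Luminescent Caspase-Glo 3/7 read (30min, room temperature) quantified apoptosis induction. Cells were wild-type CHO-K1, treated with compound for 17hr at 37 C and 5% CO2.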
The nature of assay [4]: Caspase-3/7 induction in HepG2 cells by small molecules, qHTS cell viability counter screen (AID 1346981). Note: nearly all actives have a fitted effect of over 30% in size. Note: potency is the fitted concentration of half-maximal effect. In short, it runs like this:
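Cell viability is measured as a cytotoxicity counter screen alongside the Caspase-Glo 3/7 readout in identical wells. Wild-type HepG2 cells are treated with test compounds for 16 hr at 37 C before CellTiter-Fluor addition and a 1-hr incubation.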

In assay [5] the target is Nuclear receptor subfamily 1 group I member 2 (Homo sapiens) (UniProt O75469). The experiment in a line: Human pregnane X receptor (PXR) small molecule agonists, qHTS assay (AID 1346982). Note: nearly all actives have a fitted effect of over 35% in size. Note: potency is the fitted concentration of half-maximal effect. In short, it runs like this: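 Cells: HepG2 stably carrying PXR-Luc. Medium held 5% charcoal-stripped FBS. Compounds in DMSO added after 5 hr plating, incubated 24 hr, then luminescence quantified with ONE-Glo.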

Assay [6] has as its target Cytochrome P450 2C19 (Homo sapiens) (UniProt P33261). The experiment in a line: Cytochrome P450 Family 2 Subfamily C Member 19 (CYP2C19) small molecule antagonists: luciferase reporter qHTS assay (AID 1671197). Note: nearly all actives have a fitted effect of over 65% in size. Note: potency is the fitted concentration of half-maximal effect. In short, it runs like this: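 P450-Glo CYP2C19 screening system; proluciferin substrate; DMSO compound stocks; 10 min RT preincubation; NADPH regeneration, 1 h at 37C; luciferin detection reagent, 20 min RT; luminescence as RLU.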
In general terms: A reporter such as luciferase makes a cellular process visible.

Assay [7] has as its target Cytochrome P450 2C9 (Homo sapiens) (UniProt P11712). The experiment in a line: Cytochrome P450 Family 2 Subfamily C Member 9 (CYP2C9) small molecule antagonists: luciferase reporter qHTS assay (AID 1671198). Note: nearly all actives have a fitted effect of over 50% in size. Note: potency is the fitted concentration of half-maximal effect. In short, it runs like this:
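Enzyme-substrate mix preincubated with compound 10 min at room temperature; reaction started with NADPH regeneration solution, 1 h 37C. Luminescent luciferin product read after 20 min detection reagent.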

Assay [8] has as its target Cytochrome P450 1A2 (Homo sapiens) (UniProt P05177). The assay can be described thus: Cytochrome P450 Family 1 Subfamily A Member 2 (CYP1A2) small molecule antagonists: luciferase reporter qHTS assay (AID 1671199). Note: nearly all actives have a fitted effect of over 50% in size. Note: potency is the fitted concentration of half-maximal effect. In short, it runs like this:
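Compounds were incubated with CYP1A2 and a luminogenic proluciferin substrate for 10 min at room temperature before the reaction was started with NADPH regeneration solution. After 1 h, detection reagent was added and light output, proportional to CYP activity, was recorded.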

For assay [9], the target named is Voltage-gated inwardly rectifying potassium channel KCNH2 (Homo sapiens) (UniProt Q12809). The assay can be described thus: Human Ether-a-go-go-Related Gene (hERG) channel small molecule antagonists: fluorescence cell-based qHTS assay (AID 1671200).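 Note: hERG-expressing U2OS cells given a thallium stimulus after FluxOR II dye loading; series mostly up to about 77 µM; nearly all actives have a fitted effect of over 50% in size.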 Put shortly: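 U2OS cells expressing the channel were plated at 1000 cells/well, incubated overnight at 37 C, then loaded with FluxOR II thallium-sensitive dye for 1 h at room temperature in the dark, with a further 10 min at room temperature before stimulation.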
(In general: Block of hERG is tested as a sign of cardiac risk.)

The target of assay [10] is Nuclear receptor subfamily 1 group I member 2 (Rattus norvegicus) (UniProt Q9R1A7). The assay can be described thus: Rat pregnane X receptor (rPXR) activation by small molecules, qHTS assay (AID 1346983). Note: nearly all actives have a fitted effect of over 20% in size. The note with it: rPXR luciferase reporter cells, One-Glo luminescence, 24 h; stronger effect = higher value. Put shortly: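 Luminescent readout (One-Glo luciferase, 30 min room temperature) followed 24 hr compound treatment at 37 C of rPXR cells plated 2,000 per well and preincubated 5hr; qHTS format with compounds delivered in DMSO.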

Assay [11] has as its target Nuclear receptor subfamily 1 group I member 2 (Homo sapiens) (UniProt O75469). The assay can be described thus: CYP3A4 induction through human pregnane X receptor (PXR) by small molecules, qHTS assay (AID 1346984). Note: nearly all actives have a fitted effect of over 40% in size. Put shortly: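 Quantitative HTS in DPX-2 cells, i.e. HepG2 transfected with PXR response element and CYP3A4-promoter luciferase. Compounds in DMSO incubated 24hr at 37C; then P450-Glo CYP3A4 substrate, 3uM final, 3hr; One-Glo luminescence.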

Assay [12] has the same target. The experiment in a line: Human pregnane X receptor (PXR) activation by small molecules, qHTS assay (AID 1346985). Note: nearly all actives have a fitted effect of over 40% in size. Put shortly: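 DPX-2 cells (HepG2 co-transfected with a PXR response element and a CYP3A4-promoter luciferase construct) were seeded at 2,000 per well, rested 5 hr at 37C, then exposed to DMSO-dissolved compounds for 24 hr. Activation was read as luciferase luminescence.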

The target of assay [13] is Cytochrome P450 2D6 (Homo sapiens) (UniProt P10635). The assay can be described thus: Cytochrome P450 Family 2 Subfamily D Member 6 (CYP2D6) small molecule antagonists: luciferase reporter qHTS assay (AID 1671196). Note: nearly all actives have a fitted effect of over 50% in size. Note: potency is the fitted concentration of half-maximal effect. Put shortly:
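Enzyme and proluciferin substrate were first combined with test chemical for 10 min at room temperature. Adding NADPH regeneration solution started a 1 h reaction, stopped with luciferin detection reagent and read by luminescence 20 min later.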

The target in assay [14] is Cytochrome P450 3A4 (Homo sapiens) (UniProt P08684). The experiment in a line: Cytochrome P450 Family 3 Subfamily A Member 4 (CYP3A4) small molecule antagonists: luciferase reporter qHTS assay (AID 1671201). In short, it runs like this: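 P450-Glo CYP3A4 system with proluciferin substrate; compounds preincubated 10 min RT with enzyme-substrate mix, then NADPH regeneration added for 1 h RT. Detection reagent 20 min, luminescence read as relative luminescence units.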

Values joined by “and” are separate entries in the source; they are usually repeats but may differ in a detail not shown here. Identical values can stand only once. Inconclusive results are not listed. Some compounds were tested as several samples or in several runs, with calls that do not always agree. Active and inactive are the calls of the source. Calls come from the whole dose curve; as a rule, active = well fitted curve in the direction sought with a large enough effect in the repeat runs; inconclusive = weak or mixed curves; inactive = no such curve, though single readings can be large; an effect the other way counts as inactive or inconclusive.
% is set by controls: 0 for no effect and ±100 for the full control effect.

Cytochrome P450 1A2 (Homo sapiens), sequence (P05177 whole entry, looked up): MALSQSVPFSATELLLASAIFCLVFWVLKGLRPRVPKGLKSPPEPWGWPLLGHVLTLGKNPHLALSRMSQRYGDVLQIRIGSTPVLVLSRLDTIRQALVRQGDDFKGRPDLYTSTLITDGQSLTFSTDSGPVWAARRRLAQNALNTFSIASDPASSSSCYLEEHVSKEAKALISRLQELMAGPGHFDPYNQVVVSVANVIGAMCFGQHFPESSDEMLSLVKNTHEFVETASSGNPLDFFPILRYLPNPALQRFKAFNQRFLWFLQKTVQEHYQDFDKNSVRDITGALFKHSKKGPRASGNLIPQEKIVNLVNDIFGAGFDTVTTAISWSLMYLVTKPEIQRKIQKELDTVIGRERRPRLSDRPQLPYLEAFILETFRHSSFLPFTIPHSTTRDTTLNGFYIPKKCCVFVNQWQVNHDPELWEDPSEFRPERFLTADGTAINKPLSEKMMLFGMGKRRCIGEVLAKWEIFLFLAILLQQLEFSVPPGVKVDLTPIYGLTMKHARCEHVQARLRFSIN
Nuclear receptor subfamily 1 group I member 2 (Homo sapiens), sequence (O75469 whole entry, looked up): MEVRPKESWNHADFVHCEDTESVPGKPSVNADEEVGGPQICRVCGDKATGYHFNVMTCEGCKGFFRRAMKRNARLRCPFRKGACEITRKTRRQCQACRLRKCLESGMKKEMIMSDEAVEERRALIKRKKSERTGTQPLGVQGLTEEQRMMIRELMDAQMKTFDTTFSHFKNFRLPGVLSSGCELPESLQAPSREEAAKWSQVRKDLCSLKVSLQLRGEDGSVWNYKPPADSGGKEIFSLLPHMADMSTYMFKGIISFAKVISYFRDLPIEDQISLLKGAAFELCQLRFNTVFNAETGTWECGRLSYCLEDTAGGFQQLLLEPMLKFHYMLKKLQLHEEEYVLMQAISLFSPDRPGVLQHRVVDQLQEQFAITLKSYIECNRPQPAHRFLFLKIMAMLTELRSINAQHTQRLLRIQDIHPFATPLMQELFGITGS
Cytochrome P450 2C19 (Homo sapiens), sequence (P33261 whole entry, looked up): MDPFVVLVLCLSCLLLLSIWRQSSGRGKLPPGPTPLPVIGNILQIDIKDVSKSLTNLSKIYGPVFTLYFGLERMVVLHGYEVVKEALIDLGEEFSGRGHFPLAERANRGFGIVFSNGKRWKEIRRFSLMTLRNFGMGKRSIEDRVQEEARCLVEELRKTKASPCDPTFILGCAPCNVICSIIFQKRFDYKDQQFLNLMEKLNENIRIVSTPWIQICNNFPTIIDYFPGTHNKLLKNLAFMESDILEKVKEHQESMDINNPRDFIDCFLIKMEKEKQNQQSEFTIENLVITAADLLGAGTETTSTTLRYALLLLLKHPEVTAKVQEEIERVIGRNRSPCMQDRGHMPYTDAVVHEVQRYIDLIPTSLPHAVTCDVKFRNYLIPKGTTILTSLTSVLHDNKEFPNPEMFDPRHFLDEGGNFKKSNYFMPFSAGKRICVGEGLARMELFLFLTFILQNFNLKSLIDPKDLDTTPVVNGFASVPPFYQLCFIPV
Voltage-gated inwardly rectifying potassium channel KCNH2 (Homo sapiens), sequence (Q12809 whole entry, looked up): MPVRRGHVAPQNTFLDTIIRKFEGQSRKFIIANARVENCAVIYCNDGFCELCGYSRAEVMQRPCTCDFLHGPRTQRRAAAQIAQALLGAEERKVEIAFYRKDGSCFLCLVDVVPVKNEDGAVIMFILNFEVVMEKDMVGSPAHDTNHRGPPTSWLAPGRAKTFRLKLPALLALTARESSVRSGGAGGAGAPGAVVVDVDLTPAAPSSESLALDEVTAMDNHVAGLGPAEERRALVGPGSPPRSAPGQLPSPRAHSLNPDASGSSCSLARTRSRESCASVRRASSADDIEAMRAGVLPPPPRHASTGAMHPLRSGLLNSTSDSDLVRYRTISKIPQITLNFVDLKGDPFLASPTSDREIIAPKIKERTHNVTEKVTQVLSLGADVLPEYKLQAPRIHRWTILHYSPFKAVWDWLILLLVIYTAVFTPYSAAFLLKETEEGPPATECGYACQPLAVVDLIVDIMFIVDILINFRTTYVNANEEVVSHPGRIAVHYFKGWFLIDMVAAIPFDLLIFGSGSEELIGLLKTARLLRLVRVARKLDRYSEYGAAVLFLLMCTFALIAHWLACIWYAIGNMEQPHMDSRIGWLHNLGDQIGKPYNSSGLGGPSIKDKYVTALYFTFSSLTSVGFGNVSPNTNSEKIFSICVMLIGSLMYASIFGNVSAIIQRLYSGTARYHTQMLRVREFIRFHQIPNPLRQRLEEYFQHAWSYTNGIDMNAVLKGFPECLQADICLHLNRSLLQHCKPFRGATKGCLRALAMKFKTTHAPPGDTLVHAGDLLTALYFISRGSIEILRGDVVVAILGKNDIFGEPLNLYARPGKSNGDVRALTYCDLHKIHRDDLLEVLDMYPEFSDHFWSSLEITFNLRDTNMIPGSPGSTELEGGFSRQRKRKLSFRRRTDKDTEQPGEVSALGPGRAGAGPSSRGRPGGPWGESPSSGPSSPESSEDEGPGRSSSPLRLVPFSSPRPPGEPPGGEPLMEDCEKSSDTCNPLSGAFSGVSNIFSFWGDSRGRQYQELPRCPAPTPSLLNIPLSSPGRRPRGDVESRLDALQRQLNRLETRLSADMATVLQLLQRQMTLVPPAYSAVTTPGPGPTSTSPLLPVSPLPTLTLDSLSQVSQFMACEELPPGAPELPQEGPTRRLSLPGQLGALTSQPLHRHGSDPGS
Nuclear receptor subfamily 1 group I member 2 (Rattus norvegicus), sequence (Q9R1A7 whole entry, looked up): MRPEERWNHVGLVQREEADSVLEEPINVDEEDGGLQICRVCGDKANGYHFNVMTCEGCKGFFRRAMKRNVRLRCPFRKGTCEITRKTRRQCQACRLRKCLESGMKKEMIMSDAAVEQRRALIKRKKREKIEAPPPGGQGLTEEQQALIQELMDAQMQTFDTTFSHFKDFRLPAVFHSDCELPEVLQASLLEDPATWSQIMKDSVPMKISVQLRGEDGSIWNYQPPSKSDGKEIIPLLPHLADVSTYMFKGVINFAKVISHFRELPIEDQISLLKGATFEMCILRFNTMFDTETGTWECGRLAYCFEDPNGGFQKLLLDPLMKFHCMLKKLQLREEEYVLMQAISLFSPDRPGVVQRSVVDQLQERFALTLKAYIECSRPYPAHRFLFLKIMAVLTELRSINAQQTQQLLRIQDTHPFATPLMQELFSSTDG
Cytochrome P450 2D6 (Homo sapiens), sequence (P10635 whole entry, looked up): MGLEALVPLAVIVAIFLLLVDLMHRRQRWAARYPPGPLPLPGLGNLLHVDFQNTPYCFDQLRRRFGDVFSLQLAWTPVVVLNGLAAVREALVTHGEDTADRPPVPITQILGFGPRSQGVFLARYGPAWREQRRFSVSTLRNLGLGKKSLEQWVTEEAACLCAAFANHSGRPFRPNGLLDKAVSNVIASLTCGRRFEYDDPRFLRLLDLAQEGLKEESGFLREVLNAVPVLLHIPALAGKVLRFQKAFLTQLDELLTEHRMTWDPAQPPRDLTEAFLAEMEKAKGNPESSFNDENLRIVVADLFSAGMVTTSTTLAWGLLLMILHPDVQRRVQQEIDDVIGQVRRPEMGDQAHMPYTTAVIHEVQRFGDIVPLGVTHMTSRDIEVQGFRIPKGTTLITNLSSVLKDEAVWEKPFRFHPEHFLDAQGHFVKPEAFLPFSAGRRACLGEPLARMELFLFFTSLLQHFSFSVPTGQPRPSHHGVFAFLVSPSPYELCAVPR
Cytochrome P450 3A4 (Homo sapiens), sequence (P08684 whole entry, looked up): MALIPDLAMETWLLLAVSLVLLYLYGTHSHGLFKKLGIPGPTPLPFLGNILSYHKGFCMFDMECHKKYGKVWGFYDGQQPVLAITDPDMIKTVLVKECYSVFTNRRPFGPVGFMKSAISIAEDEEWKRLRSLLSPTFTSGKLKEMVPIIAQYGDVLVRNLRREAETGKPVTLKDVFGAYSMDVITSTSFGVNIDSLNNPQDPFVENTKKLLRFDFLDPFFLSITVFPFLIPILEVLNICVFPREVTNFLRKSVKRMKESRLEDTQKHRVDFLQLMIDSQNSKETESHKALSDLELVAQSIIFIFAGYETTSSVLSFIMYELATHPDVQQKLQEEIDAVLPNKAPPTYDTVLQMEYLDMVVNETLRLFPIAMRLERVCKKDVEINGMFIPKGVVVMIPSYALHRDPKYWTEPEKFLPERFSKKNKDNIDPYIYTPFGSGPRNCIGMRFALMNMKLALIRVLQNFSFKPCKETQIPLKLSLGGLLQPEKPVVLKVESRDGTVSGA
Cytochrome P450 2C9 (Homo sapiens), sequence (P11712 whole entry, looked up): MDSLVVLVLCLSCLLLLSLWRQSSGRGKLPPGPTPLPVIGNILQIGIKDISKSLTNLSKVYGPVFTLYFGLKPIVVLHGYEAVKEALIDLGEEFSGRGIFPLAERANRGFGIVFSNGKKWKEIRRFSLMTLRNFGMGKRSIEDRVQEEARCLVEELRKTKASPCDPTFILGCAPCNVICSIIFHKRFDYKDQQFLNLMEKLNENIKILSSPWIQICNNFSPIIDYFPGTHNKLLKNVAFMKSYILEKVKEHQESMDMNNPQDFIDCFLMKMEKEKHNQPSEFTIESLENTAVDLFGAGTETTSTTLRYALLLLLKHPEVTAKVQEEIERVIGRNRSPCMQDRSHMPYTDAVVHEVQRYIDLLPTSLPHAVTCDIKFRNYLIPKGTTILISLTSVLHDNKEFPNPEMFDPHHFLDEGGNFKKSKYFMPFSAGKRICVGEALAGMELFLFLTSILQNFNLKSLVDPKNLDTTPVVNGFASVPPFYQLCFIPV

Turning to `C=CS(=O)(=O)O`, the Potency result in assay [1], in [2], in assay [3], in [4], in assay [5] and in assay [6] was “inactive” in each case. The Potency entry in assay [7], in [8] and in assay [9] was “inactive” each time.

Take `CC(=O)OCC1=C(C(=O)O)N2C(=O)[C@@H](NC(=O)Cc3cccs3)[C@H]2SC1`: the Potency result in assay [1], in assay [2], in assay [3], in assay [4], in assay [11] and in assay [12] was “inactive” in each case. Further, the Potency entry in assay [13], in assay [6], in assay [8], in [9] and in assay [14] was “inactive” each time. For the same compound, in assay [10], the max activation is -1.19% (inactive).

On to `C=CC(=O)OCCCCCCCC`, for which the Potency result in [1], in [2], in [3], in assay [4], in assay [5] and in assay [13] was “inactive” throughout. For the same compound, the Potency entry in [6], in [7], in [9] and in assay [14] was “inactive” throughout.

Regarding `COc1ccc(Cc2cnc(N)nc2N)cc1OC`, the Potency entry in assay [1], in [2], in assay [3], in assay [4], in assay [11] and in assay [12] was “inactive” in each case. The Potency result in assay [13], in [6], in assay [7], in assay [8], in assay [9] and in [14] was “inactive” in each case. Further, the max activation in assay [10] is 10.3% (inactive).

Turning to `NC(=Nc1ccccc1)Nc1ccccc1`, the Potency result in assay [1], in assay [2], in assay [3], in assay [11], in assay [12] and in assay [14] was “inactive” throughout. The Potency in [4] was 20.5 µM (active); in assay [13], 212 nM (active) and 617 nM (active); in assay [6] it was 39.9 µM (active) and inactive; in assay [7], 89.4 µM (active) and inactive; in assay [8] it was 50.2 µM (active) and inactive. Besides, in [10], the max activation is -2.33% (inactive).

As for `NCCO`, the Potency result in [1], in [2], in assay [3], in assay [4], in assay [9] and in assay [14] was “inactive” throughout. For the same compound, the Potency was 27.3 µM (active) in assay [5]; “inactive and 5.03 µM (active)” in assay [13]; “inactive and 11.2 µM (active)” in assay [6]; “inactive and 31.7 µM (active)” in assay [7]; 9.47 µM (active) in assay [8].

As for `C[N+]1([O-])CCOCC1`, the Potency result in assay [1], in assay [2], in assay [3], in assay [4], in assay [5] and in [13] was “inactive” throughout. Moreover, the Potency result in assay [9] and in assay [14] was “inactive” in each case. Further, the values for the Potency in assay [6] and in assay [8] were 39.8 µM (active) and 31.6 µM (active), respectively.

With `CC1=C(C=O)C(C)(C)CC=C1`, the Potency result in assay [1], in assay [2], in [3], in [4], in assay [5] and in [13] was “inactive” each time. The Potency result in assay [7], in assay [8] and in [9] was “inactive” throughout.

For `Cc1c(O)cccc1C(=O)N[C@@H](CSc1ccccc1)[C@H](O)CN1C[C@H]2CCCC[C@H]2C[C@H]1C(=O)NC(C)(C)C`, the Potency in [1] is 66.8 µM (active); in assay [2], 5.95 µM (active) and 10.6 µM (active); in assay [4] it was 11.9 µM (active) and 13.3 µM (active); in assay [13], 8.71 µM (active) and 15.5 µM (active); in [6], 9.77 µM (active); in assay [7] it was 19.5 µM (active) and 24.5 µM (active). Also, the Potency result in [3], in [8] and in assay [9] was “inactive” throughout.

Turning to `CCCOC(=O)c1cc(O)c(O)c(O)c1`, the Potency entry in [1], in [3], in assay [4], in assay [9] and in [14] was “inactive” throughout. The Potency in [2] was 48.3 µM (active) and 30.6 µM (active); in assay [5], 27.3 µM (active); in assay [13], 31.6 µM (active) and 35.6 µM (active); in assay [6] it was 79.3 µM (active) and 56.4 µM (active); in assay [8] it was 39.7 µM (active) and 39.9 µM (active).

In the case of `O=C(O)c1cccc(C(=O)O)c1`, the Potency result in assay [1], in assay [2], in assay [3], in assay [4], in [5] and in assay [13] was “inactive” throughout. Further, the Potency entry in [6], in [7], in [9] and in [14] was “inactive” in each case.

For `CC[C@@H](N)CO`, the Potency result in assay [1], in assay [2], in [3], in assay [4], in [5] and in assay [13] was “inactive” in each case. In addition, the Potency result in assay [6], in [7], in assay [9] and in [14] was “inactive” throughout.

Regarding `OCC(CO)N[C@H]1C[C@](O)(CO)[C@@H](O)[C@H](O)[C@H]1O`, the Potency result in assay [1], in assay [2], in [3], in assay [4], in assay [11] and in assay [12] was “inactive” in each case. The Potency result in assay [13], in [6], in assay [7], in assay [8], in assay [9] and in assay [14] was “inactive” throughout. Further, the max activation in [10] is -3.54% (inactive).

In the case of `CCC(CO)(CO)COCC(CC)(CO)CO`, the Potency entry in assay [1], in assay [2], in [3], in assay [4], in assay [5] and in assay [13] was “inactive” throughout. Besides, the Potency result in assay [6], in [8], in assay [9] and in [14] was “inactive” each time.

Take `CCCNC(C)C(=O)Nc1ccccc1C` (stereo unspecified): the Potency result in assay [1], in assay [2], in [3], in [4], in [11] and in [12] was “inactive” in each case. Moreover, the Potency result in [6], in assay [7], in assay [8], in assay [9] and in assay [14] was “inactive” each time. In addition, the max activation in [10] was -2.15% (inactive). In addition, in assay [13], the Potency is 27.5 µM (active).
